PostGolgi ctrl = yeast control strain growth, post-Golgi counter-screen; efflux-deficient yeast background strain, growth absorbance A615, 16 h; inhibition, % at 10 µM; hit rate 5% among 98,000; AID 738
Cav32 inh = human Cav3.2 channel inhibition, primary screen; B-score at 10 µM; hit rate 4% among 100,000; Cav3.2-expressing cells, Fluo-4 calcium fluorescence FDSS; hits give low values; O95180;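 active = single-dose well whose peak fluorescence ratio is a statistical outlier from its plate by either plate-standardised score or position-corrected B-score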
Pyk2 oligo antag = antagonists of human Pyk2 oligomerization; Q293 cells, Pyk2 FERM NanoBiT luminescence; hits give low values; z-score (the deposit names both 25 µM and 10 µM); hit rate 0.83% among 99,000;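 active = Z-score of -3 or lower, scaled per plate to the spread of control and sample wells; inactive = z-score above -3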;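 also: negative z-score means lost luminescence so less FERM oligomerization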
Target sequence (Q14289 whole entry, looked up): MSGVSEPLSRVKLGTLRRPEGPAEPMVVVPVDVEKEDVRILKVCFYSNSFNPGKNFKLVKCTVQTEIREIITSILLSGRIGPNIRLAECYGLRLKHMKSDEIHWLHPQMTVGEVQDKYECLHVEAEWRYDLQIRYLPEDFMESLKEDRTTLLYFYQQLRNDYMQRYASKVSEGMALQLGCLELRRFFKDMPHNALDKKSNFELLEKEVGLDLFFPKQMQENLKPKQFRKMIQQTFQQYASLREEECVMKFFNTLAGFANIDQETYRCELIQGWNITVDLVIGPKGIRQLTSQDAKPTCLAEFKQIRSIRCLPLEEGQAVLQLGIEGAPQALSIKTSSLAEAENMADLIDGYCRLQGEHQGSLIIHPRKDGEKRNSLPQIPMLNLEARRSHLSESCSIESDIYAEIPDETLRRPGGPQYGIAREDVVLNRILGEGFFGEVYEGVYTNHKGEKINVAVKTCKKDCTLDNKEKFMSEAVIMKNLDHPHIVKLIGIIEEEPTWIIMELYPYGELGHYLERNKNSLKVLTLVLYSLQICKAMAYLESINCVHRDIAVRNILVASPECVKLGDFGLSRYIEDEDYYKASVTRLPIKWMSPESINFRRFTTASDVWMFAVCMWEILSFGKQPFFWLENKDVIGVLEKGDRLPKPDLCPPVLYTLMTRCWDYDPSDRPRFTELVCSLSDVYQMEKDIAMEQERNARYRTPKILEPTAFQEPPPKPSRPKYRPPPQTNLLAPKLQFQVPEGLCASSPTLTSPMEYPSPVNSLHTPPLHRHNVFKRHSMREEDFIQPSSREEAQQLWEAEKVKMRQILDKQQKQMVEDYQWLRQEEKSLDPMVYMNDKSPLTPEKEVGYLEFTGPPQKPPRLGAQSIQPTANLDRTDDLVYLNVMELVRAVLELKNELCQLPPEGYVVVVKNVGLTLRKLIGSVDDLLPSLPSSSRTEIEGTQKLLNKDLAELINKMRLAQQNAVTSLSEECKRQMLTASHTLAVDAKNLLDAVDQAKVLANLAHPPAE
PostGolgi yeast = growth inhibition of a yeast mutant, post-Golgi transport screen; post-Golgi transport phenotypic cell assay; hit rate 0.9% among 98,000; AID 739; inhibition, % at 10 µM;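 also: yeast cells grown in 1536-well plates; yeast grown about 18 h at 30C before absorbance read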
Hits are given with their value; - = inactive; . = no result shown. Compounds with a hit are over-represented: about 8% of the library has one in this group of screens. Rule as the data show it, unless noted: active = inhibition above about 30%; inactive = the rest.

SMILES	PostGolgi ctrl	Cav32 inh	Pyk2 oligo antag	PostGolgi yeast
O=c1c(O)c(-c2cccs2)oc2ccccc12	-	-3.77	-	-
Cc1ccc2cc(C#N)c(N3CCN(C)CC3)nc2c1	.	-	-	.
Cc1cccc(C)c1Nc1nnc(SCc2cc([N+](=O)[O-])cc3c2OCOC3)s1	33	-	-	-
Cc1ccc(-c2csc3ncnc(Sc4nnc(CN5CCCCCC5=O)o4)c23)cc1	-	-6.7	-	-
Cc1cc(C)n(Cc2ccc(NC(=O)c3ccc(COc4ccccc4Br)cc3)cc2)n1	-	.	-	-
Cc1cc2ncn(C3CC(=O)N(Cc4ccc(N5CCCC5=O)cc4)C3=O)c2cc1C (stereo not given)	-	-	.	-
c1ccc(N2CCN(c3ncnc4c3oc3ccccc34)CC2)cc1	35	.	-	-
Cc1n[nH]c(C)c1S(=O)(=O)N1CCCC(C(=O)N2CCN(c3ccc(Cl)cc3)CC2)C1 (stereo not given)	44.4	-	-	-
COc1ccc(OC)c2c1C(=O)c1ccccc1C2=O	-	-8.9	.	-
O=c1cc(C(Cl)(Cl)Cl)oc2c1ccc1ccccc12	53	-	-	-
N#CC(C(=O)OC1CCCCC1)c1nc2ccccc2nc1N1CCOCC1 (stereo not given)	40.4	-	-	-
COc1ccccc1N1CCN(CC(O)COc2cccc3ccccc23)CC1 (stereo not given)	.	-4.5	.	.
Cc1ccc(/C=C/C(=O)C2C(=O)c3ccccc3C2=O)cc1	-	-	-	-
Cc1c(C(=O)NCc2ccccc2)oc2ccc(S(=O)(=O)N3CCCC3)cc12	-	.	.	-
COc1ccccc1NC(=O)CC1COc2ccccc2O1 (stereo not given)	-	-	-	-
CCc1cc2c(=O)c(-c3cscn3)coc2c(CN(C)C)c1O	-	-	-3.4	-
Cc1ccc(S(=O)(=O)N(CC(=O)N2CCN(c3ccc(F)cc3)CC2)C2CCCCC2)cc1	-	-5.77	-	-
Cc1ccc2oc(=O)n(CCOc3ccccc3Cl)c2c1	-	-	.	-
CCCOc1cc(C)c(Cl)cc1S(=O)(=O)N(CC)CC	.	-3.8	-	.
CCOc1ccccc1C1N(c2ccc(OC)cc2)C(=O)C2CCCN21 (stereo not given)	34	-	.	-
Cc1ccc(C)c(NS(=O)(=O)c2cc(C(=O)Nc3cccc(N(C)S(C)(=O)=O)c3)ccc2C)c1	-	-4.45	-	-
Clc1ccc(-c2noc(CCCOc3ccccc3)n2)cc1	-	-	-	-
Cc1ccc(C2=N/C(=C\c3cccs3)C(=O)N2Nc2ccccc2)cc1	32	-	-	-
O=C(CSc1nnc(CNc2ccc(Cl)cc2)n1Cc1ccccc1)NCc1ccco1	-	-	-	-
CC1CCCCC1NC(=O)CN1CCC(O)(c2ccc(F)cc2)CC1 (stereo not given)	-	-	-	-
SMILES	PostGolgi ctrl	Cav32 inh	Pyk2 oligo antag	PostGolgi yeast
Cc1cc2c(=O)n(Cc3ccco3)c(SCC(=O)N3CCCc4ccccc43)nc2s1	32	-	-	-
COc1ccc(NC(C)=O)cc1NC(=O)CN1CCN(S(=O)(=O)c2ccc(C(C)C)cc2)CC1	-	.	-	-
COc1cccc(Cn2cnc3c(NS(=O)(=O)c4ccc(Cl)cc4)c(C)c(C)cc32)c1	-	-	-	-
Cc1cc(/C=N/NC(=O)c2cccs2)c(C)n1-c1ccccc1	-	-7.89	-	-
Cc1c2cc(O)c(=O)cc-2oc2cc(O)c(O)cc12	-	-3.9	-	-
CC(=O)C1=C(O)C=C(c2ccco2)CC1c1ccco1 (stereo not given)	-	-	-	-
CCOC(=O)c1nn(-c2ccc(F)cc2)c(-c2ccccc2)c1C(=O)c1ccccc1	-	-	-3.1	-
c1ccc2c(c1)CCN(c1nc3ccccc3n3cnnc13)C2	43	.	.	-
Cc1ccc(OCC(=O)Nc2sc3c(c2C#N)CCC3)cc1	-	-	-	-
Cn1cc([N+](=O)[O-])c(C(=O)Nc2nc(-c3ccc(Cl)cc3)cs2)n1	40	-	-	-
O=C(Nc1cc2c3c(c1)C1CCCC1CN3CC1CCCC21)c1ccccc1 (stereo not given)	-	-	-	-
CNC(=S)N1N=C(c2ccc(C)cc2)CC1c1ccc(Cl)cc1 (stereo not given)	44	-6.2	-	-
Cc1ccc(Cl)cc1N1CCN(C(=O)C2CCN(S(=O)(=O)c3cccnc3)CC2)CC1	-	-	-	-
O=S(=O)(Nc1nc(CN2CCOCC2)nc2sc3c(c12)CCCC3)c1cc(F)ccc1F	-	-	-	-
COc1ccc(CC(=O)OCC(=O)Nc2c(C)n(C)n(-c3ccccc3)c2=O)cc1	-	-	-	-
Cc1ccc2cc(CN(CCO)Cc3nnnn3Cc3ccc(F)cc3)c(=O)[nH]c2c1	-	-	-	37
CCn1c(SCC(=O)N2CCCc3ccccc32)nc2c1c(=O)n(C)c(=O)n2C	-	-	-	-
c1ccc(-c2nc(CSc3n[nH]c(-c4cccs4)n3)cs2)cc1	34	-	-	-
N/C(Cc1ccc(Cl)cc1)=N\OC(=O)c1ccc2ccccc2c1	81	-	-	-
OCC(CO)(CO)N=Cc1cc(Br)ccc1O	-	-7.1	-	-
CC(C)(C)C1CCC(=NNS(=O)(=O)c2ccc(Br)cc2)CC1 (stereo not given)	.	-	-	.
COc1ccc(C(=O)CSc2nnc(-c3cccnc3)n2Cc2ccco2)cc1	-	-	-	-
CCNC(=O)n1nccc1C(C)Oc1cccc(C(F)(F)F)c1 (stereo not given)	34.6	-	-	-
COc1ccc(-c2nc(CCNC(=O)c3cccs3)cs2)cc1	-	-	.	-
CCOC(=O)C1CCN(c2ncnc3c2oc2ccccc23)CC1	-	-	-	-
SMILES	PostGolgi ctrl	Cav32 inh	Pyk2 oligo antag	PostGolgi yeast
O=C1N2CCSC2=NC1(Nc1nccs1)C(F)(F)F (stereo not given)	-	-	-	-
Cc1ccnc(SCC(=O)Nc2c(C)n(C)n(-c3ccccc3)c2=O)n1	-	-	-	-
N#Cc1nc(COc2ccccc2)oc1N1CCC(Cc2ccccc2)CC1	40	-5.6	-	-
C=CCc1cc(OC)ccc1OCC(O)CN1CCN(c2ccc(OC)cc2)CC1 (stereo not given)	45	-	-	-
C=CCOc1c(Br)cc(CNc2nccs2)cc1OC	.	-7.9	-	.
O=C(c1ccccc1Nc1ccc(SC(F)F)cc1)N1CCCCC1	-	-7.05	-	-
COc1cccc(N2CCN(c3ncnc4c3[nH]c3ccccc34)CC2C)c1 (stereo not given)	44	-5.9	.	-
CCOC(=O)N1CCN(C(=O)c2oc3ccc(S(=O)(=O)N4CC(C)CC(C)C4)cc3c2C)CC1 (stereo not given)	-	-	-	-
C#CCOCCOCCOCCNc1nc(N2CCN(C(=O)[C@H](CCCCN)n3cc([C@@H](N)C(C)CC)nn3)CC2)nc(N2CCN(C(=O)[C@H](CCCCN)n3cc([C@@H](N)CC(C)C)nn3)CC2)n1 (stereo not given in full)	.	-	.	.
c1ccc2nc3ccccc3nc2c1	.	-4.4	.	.
O=C(NCc1ccccc1)C12CN(Cc3ccccc3)CC1C(c1cccc([N+](=O)[O-])c1)=NO2 (stereo not given)	-	-3.4	.	-
CCC(C)(C(=O)NC1CCCCC1)N(C(=O)C1CCC(=O)N1)c1ccc(C)cc1 (stereo not given)	-	-	-	-
Cc1cc(C)nc(NS(=O)(=O)c2ccc(NC(=O)c3ccc(S(=O)(=O)N4CCOCC4)cc3)cc2)n1	-	-	-	-
CCn1c(SCc2nc(-c3ccccc3)no2)nc2ccccc21	-	-3.4	.	-
